“And” between values parts separate entries of the source, which are not always exact repeats. Identical values can stand only once. Compounds without any hit were thinned out: in the full panel of roughly 79,000, 15% have a hit. Values without a mark were called inactive. The source made the active and inactive calls. No stated cut-off is given here; in the data, active means growth inhibition above about 70%; inactive means the rest.

Assay [1] in a line: NCI Yeast Anticancer Drug Screen. Data for the rad50 strain (AID 155).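 Further: 0% = growth of vehicle-only cultures of the same strain.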 The settings on record: S. cerevisiae rad50 strain growth inhibition, stronger effect = higher value; at 50.0 µM unless noted. The procedure, abridged: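 Genetically altered yeast (DNA repair pathway); compound treatment; growth inhibition vs vehicle ctrl.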
Assay [2] in a line: NCI Yeast Anticancer Drug Screen. Data for the mec2-1 strain (AID 157). The settings on record: S. cerevisiae mec2-1 strain, stronger effect = higher value; at 50.0 µM unless noted. The procedure, abridged: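 Cells of the genetically defined mec2-1 yeast strain are incubated with test compound. Inhibition of growth is calculated against vehicle-treated controls.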
Assay [3] can be described thus: NCI Yeast Anticancer Drug Screen. Data for the sgs1 mgt1 strain (AID 161).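 Further: 0% = growth of cultures given vehicle only.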 The settings on record: S. cerevisiae sgs1 mgt1 strain, stronger effect = higher value; at 50.0 µM unless noted. The procedure, abridged: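 Inhibition of yeast growth, normalised to vehicle-treated controls, is reported for a strain bearing genetic alterations in DNA damage repair.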
Assay [4] can be described thus: NCI Yeast Anticancer Drug Screen. Data for the cln2 rad14 strain (AID 165).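 Further: 0% = growth equal to vehicle treated cultures.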 To be noted: S. cerevisiae cln2 rad14 strain, stronger effect = higher value; at 50.0 µM unless noted. The procedure, abridged:
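The screen exposed genetically defined yeast (cln2 rad14) to test compounds and scored growth inhibition relative to vehicle-treated controls.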

Assay [5] in a line: NCI Yeast Anticancer Drug Screen. Data for the bub3 strain (AID 167). The settings on record: S. cerevisiae bub3 mutant strain, stronger effect = higher value; at 50.0 µM unless noted. The procedure, abridged:
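Yeast carrying a defined mutation is treated with each compound, and growth is compared with that of vehicle-exposed cells to give inhibition.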

Assay [6] is described as follows: NCI Yeast Anticancer Drug Screen. Data for the mlh1 rad18 strain (AID 175). The settings on record: S. cerevisiae mlh1 rad18 strain growth inhibition, stronger effect = higher value; at 50.0 µM unless noted. The procedure, abridged:
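Compound-treated yeast growth, normalised to vehicle controls. Strain bears defined DNA repair mutations.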

In the case of `O=[N+]([O-])c1cccc(/C=C/c2ccnc3ccccc23)c1`, the growth inhibition was 10.2% in assay [1]; -13.1% in assay [2]; 2.95% in assay [3]; 5.65% in assay [4]; 19.4% in assay [5]; 4.15% in assay [6].

As to `O=C1c2cc(Cc3ccccc3)c(=O)c(Cc3ccccc3)cc2C(=O)c2cc(Cc3ccccc3)c(=O)c(Cc3ccccc3)cc21`, the growth inhibition was 23% in assay [1]; -11.3% in assay [2]; -11.3% in assay [3]; -26% in assay [4]; -6.35% in assay [5]; 20.3% in assay [6].

For `CC(=O)OC1=C2OC(=O)C3(C2C=CC=C1)C1C=CC=CC13` (centres undefined), the growth inhibition in assay [1] was -17.9%; in assay [2], 1.3%; in assay [3], 2.8%; in assay [4], -2.45%; in assay [5], -13.8%; in assay [6], -1.95%.

As for `CCOC(=O)C(C#N)=C(C)C`, the growth inhibition is -12.6% and 26.9% in assay [1]; 7.8% and 2.75% in assay [2]; -2.55% and 17% in assay [3]; -19.1% and -1.1% in assay [4]; 0.65% and -13.8% in assay [5]; 20.4% and 17.1% in assay [6].

Consider `O=C(c1ccccc1)c1ccc(NC(=O)C(F)(F)F)cc1`, for which the growth inhibition in assay [1] is 15.7%; in assay [2] it was 5.9%; in assay [3], 3.85%; in assay [4], 4.75%; in assay [5], -0.15%; in assay [6], 18.9%.

Turning to `CC1(C)CC[C@]2(C(=O)O)CC[C@]3(C)C(=CC[C@@H]4[C@@]5(C)CC[C@H](OC6OC(CO)C(O)C(O)C6O)C(C)(C)[C@@H]5CC[C@]43C)[C@@H]2C1` (some centres undefined), the growth inhibition in assay [1] is 76.2% (active); in assay [2], 74.8% (active); in assay [3], 47.9%; in assay [4] it was 74.2% (active); in assay [5], 82.4% (active); in assay [6] it was 54.4%.

Consider `COC(=O)[C@]1(c2ccc(N(C)C)cc2OC)C[C@@H]2CCCN(CCc3c1[nH]c1ccccc31)C2`, for which the growth inhibition was -5.8% in assay [1]; -4.35% in assay [2]; -11.5% in assay [3]; 18.4% in assay [4]; -0.65% in assay [5]; 21.6% in assay [6].

Turning to `CC(C)(C)NCCS`, the growth inhibition was -17.1% in assay [1]; -34.9% in assay [2]; -32.4% in assay [3]; 2.95% in assay [4]; -19.9% in assay [5]; -12.8% in assay [6].

Consider `O=C(O)c1cccc2c(=O)c3ccccc3oc12`, for which the growth inhibition is -13.9% in assay [1]; -39.8% in assay [2]; -16.9% in assay [3]; 8.25% in assay [4]; -32.4% in assay [5]; 0.85% in assay [6].

For `COC(=O)c1cc(NC(=O)Nc2cc(C(F)(F)F)ccc2Cl)cc(C(=O)OC)c1`, the growth inhibition in assay [1] is -24.2%; in assay [2] it was -32%; in assay [3], -9.65%; in assay [4], -22.9%; in assay [5], -0.55%; in assay [6], -38.2%.

As for `CN(C)C1=NS(=O)(=O)c2ccccc21`, the growth inhibition in assay [1] was -0.75%; in assay [2], 1%; in assay [3] it was -7.25%; in assay [4] it was -40.3%; in assay [5], 6.35%; in assay [6] it was 2.9%.

On to `COc1ccc(/C(C)=N/NC(=O)c2ccncc2)cc1OC`, for which the growth inhibition in assay [1] is -9.6%; in assay [2] it was -9.9%; in assay [3] it was -18.6%; in assay [4] it was -12.7%; in assay [5], -40%; in assay [6] it was -4.2%.

As to `S=c1[nH]c2ccccc2c(=S)n1CN1CCCCC1`, the growth inhibition is -26.6% in assay [1]; -27.4% in assay [2]; -15.3% in assay [3]; -13.1% in assay [4]; 4.6% in assay [5]; -11.9% in assay [6].

As for `Nc1nc(N)c2nc(SC34CC5CC(CC(C5)C3)C4)c(N)nc2n1`, the growth inhibition is -1.6% in assay [1]; 2.05% in assay [2]; -7.1% in assay [3]; -20.8% in assay [4]; -3.65% in assay [5]; 1.4% in assay [6].

Turning to `COc1c(OC(C)=O)ccc(/C=C2\N=C(C)OC2=O)c1[N+](=O)[O-]`, the growth inhibition in assay [1] was -8.3%; in assay [2], -4.75%; in assay [3], 5.25%; in assay [4], 16.5%; in assay [5], 11.1%; in assay [6] it was 9.2%.

In the case of `CCC(O)(c1ccccc1)C(O)(CC)c1ccccc1` (centres undefined), the growth inhibition was 15.8% in assay [1]; 8.9% in assay [2]; -2.05% in assay [3]; 22.8% in assay [4]; -13% in assay [5]; 23.3% in assay [6].

On to `CCOC(=O)c1ccc(NCc2ccc(CNc3ccc(C(=O)OCC)cc3)cc2)cc1`, for which the growth inhibition was -35.4% in assay [1]; -18.2% in assay [2]; -36.2% in assay [3]; -11.8% in assay [4]; -21.4% in assay [5]; -27% in assay [6].

On to `Cc1ccc(S(=O)(=O)Nc2ccc([N+](=O)[O-])cc2-c2ccccc2)cc1`, for which the growth inhibition in assay [1] was -0.25%; in assay [2] it was -9.2%; in assay [3], 0.2%; in assay [4] it was -1.15%; in assay [5] it was 5.15%; in assay [6], 4.2%.

As for `COC(=O)c1cccc(C(=O)OC)c1`, the growth inhibition was -33.1% and 14.2% in assay [1]; -3.45% and -1.6% in assay [2]; -14.4% and 18.8% in assay [3]; 5.2% and -1.7% in assay [4]; -1.9% and 19.4% in assay [5]; 3.75% and 15.4% in assay [6].

The values above are taken from PubChem BioAssay (NCI).
